# Measurements from PubChem BioAssay (EPA / NIEHS).
# Inconclusive results are not listed. Calls of active or inactive are those of the source. Rule for the calls: active = hit-call score of the fitted dose curve at least 0.9, where 1 is the maximum; inconclusive = response in the unintended direction; inactive = score below 0.9.
# Legend:
# [1] = target: rat Adrenergic Receptor, Alpha 2 (Adra2), Non-selective Binding, Adra2a (gene 25083) (UniProt P22909); assay: NVS_GPCR_rAdra2_NonSelective: NovaScreen (NVS) G Protein-Coupled Receptor Assay for rat Adrenergic Receptor, Alpha 2 (Adra2), Non-selective Binding (AID 2283299)
# How it was run: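 Rat cortical membranes, radioligand competitive displacement read by filter-based scintillation counting 1.25 hours after dosing. Primary screen in duplicate at 25 uM; actives followed up in concentration series.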
# Adra2b (gene 24174) = Adra2b (gene 24174) (UniProt P19328); assay: NVS_GPCR_rmAdra2B: NovaScreen (NVS) G Protein-Coupled Receptor Assay for hybird cells Adrenergic, Alpha 2B Receptor (Adra2B) (AID 2283306)
# How it was run: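 Radioligand filter-binding assay on membrane proteins from neuroglioma/blastoma hybrid cells (rodent), 1 h after dosing; scintillation counting, loss of signal vs DMSO. Primary screen in duplicate at 25 uM, actives then run in concentration series.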
# [2] = target: rat Opioid Receptor, Non-selective Binding, Oprm1 (gene 25601) (UniProt P33535); assay: NVS_GPCR_rOpiate_NonSelective: NovaScreen (NVS) G Protein-Coupled Receptor Assay for rat Opioid Receptor, Non-selective Binding (AID 2283318)
# How it was run: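 Rat forebrain membranes, cell-free radioligand binding with filter-based scintillation counting, read 1.5 h after dosing. Primary screen in duplicate at 25 uM; actives retested in concentration series. Loss of signal versus DMSO baseline scored.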
# [3] = target: rat Vasopressin 1 Receptor (V1), Avpr1a (gene 25107) (UniProt P30560); assay: NVS_GPCR_rV1: NovaScreen (NVS) G Protein-Coupled Receptor Assay for rat Vasopressin 1 Receptor (V1) (AID 2283316)
# How it was run: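 Radioligand binding on rat liver membranes, 1.5 h incubation, filter-based scintillation counting. Single 25 uM screen in duplicate; chemicals meeting threshold (e.g. 30% inhibition) run in concentration-response up to 50 uM.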
# [4] = target: rat Histamine Receptor (H3), Hrh3 (gene 85268) (UniProt Q9QYN8); assay: NVS_GPCR_rH3: NovaScreen (NVS) G Protein-Coupled Receptor Assay for rat Histamine Receptor (H3) (AID 2283303)
# How it was run: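 Rat forebrain membranes incubated 1 h with compound; radioligand displacement measured by filter-based scintillation counting. Single-concentration duplicates at 25 µM, then concentration-response up to 50 µM, relative to DMSO.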
# [5] = target: rat Neurokinin-1 Receptor (NK1), Tacr1 (gene 24807) (UniProt P14600); assay: NVS_GPCR_rNK1: NovaScreen (NVS) G Protein-Coupled Receptor Assay for rat Neurokinin-1 Receptor (NK1) (AID 2283309)
# How it was run: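 Rat submaxillary gland membranes; radioligand displacement read by filter-based scintillation counting after 1 h. Primary screen in duplicate at 25 uM; actives retested in concentration series; loss of binding fitted versus DMSO.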
# [6] = target: rat Neurokinin-3 Receptor (NK3), Tacr3 (gene 24808) (UniProt P16177); assay: NVS_GPCR_rNK3: NovaScreen (NVS) G Protein-Coupled Receptor Assay for rat Neurokinin-3 Receptor (NK3) (AID 2283310)
# How it was run: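 Rat cortical membranes; radioligand binding with filtration and scintillation counting, 2 h after dosing. Primary screen in duplicate at 25 uM, then concentration-response up to 50 uM; loss of binding signal relative to DMSO.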
# [7] = target: rat Neonicotinoid receptor (NNR), Chrna7 (gene 25302) (UniProt Q05941); assay: NVS_LGIC_rNNR_BungSens: NovaScreen (NVS) Ligand-Gated Ion Channel Assay for rat Neonicotinoid receptor (NNR) (AID 2283315)
# How it was run: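 Radioligand displacement binding on rat cortical membranes, 2.5 h incubation, filtration and scintillation counting. Loss of specific binding fitted relative to DMSO.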
# [8] = target: rat Gamma-Aminobutyric Acid Type B Receptor (GABBR), Gabbr1 (gene 81657) (UniProt Q9Z0U4); assay: NVS_GPCR_rGABBR: NovaScreen (NVS) G Protein-Coupled Receptor Assay for rat Gamma-Aminobutyric Acid Type B Receptor (GABBR) (AID 2283301)
# Description: NVS_GPCR_rGABBR is a biochemical, single-readout assay that uses extracted gene-proteins from Rat cortical membranes in a tissue-based cell-free assay. Measurements were taken 1 hour after chemical dosing in a 96-well plate.NVS_GPCR_rGABBR is one of one assay component(s) measured or calculated from the NVS_GPCR_rGABBR assay. It is designed to make measurements of radioligand binding, a form of binding reporter, as detected with scintillation counting signals by Filter-based radiodetection technology.Data from the assay component NVS_GPCR_rGABBR was analyzed into 1 assay endpoint. This assay endpoint, NVS_GPCR_rGABBR, was analyzed in the positive analysis fitting direction relative to DMSO as the negative control and baseline of activity. Using a type of binding reporter, loss-of-signal activity can be used to understand changes in the binding as they relate to the gene Gabbr1. Furthermore, this assay endpoint can be referred to as a primary readout, because the performed assay has only produced 1 assay endpoint. To generalize the intended target to other relatable targets, this assay endpoint is annotated to the gpcr intended target family, where the subfamily is metabotropic glutamate receptor. […]
# [9] = target: rat Somatostatin Receptor (SST), Sstr1 (gene 25033) (UniProt P28646); assay: NVS_GPCR_rSST: NovaScreen (NVS) G Protein-Coupled Receptor Assay for rat Somatostatin Receptor (SST) (AID 2283314)
# How it was run: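 Rat forebrain membranes; radioligand displacement read by filter-based scintillation counting 1 h after dosing. Primary screen in duplicate at 25 uM. Actives (e.g., 30% inhibition) were rerun as concentration-response to 50 uM max and fitted against DMSO.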
# Sequence of Adra2b (gene 24174) (P19328 whole entry, looked up): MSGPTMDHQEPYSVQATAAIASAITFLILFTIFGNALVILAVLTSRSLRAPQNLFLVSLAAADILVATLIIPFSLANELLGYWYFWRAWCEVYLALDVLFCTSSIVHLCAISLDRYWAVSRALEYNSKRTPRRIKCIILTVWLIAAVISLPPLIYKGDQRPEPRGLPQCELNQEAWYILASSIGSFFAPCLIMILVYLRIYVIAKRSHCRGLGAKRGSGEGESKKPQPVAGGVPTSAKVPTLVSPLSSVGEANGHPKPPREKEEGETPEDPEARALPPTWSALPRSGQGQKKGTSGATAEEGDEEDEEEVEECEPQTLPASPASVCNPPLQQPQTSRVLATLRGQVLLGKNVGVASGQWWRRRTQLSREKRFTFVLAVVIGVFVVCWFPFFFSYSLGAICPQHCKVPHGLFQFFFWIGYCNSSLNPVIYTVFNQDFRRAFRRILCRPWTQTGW
# Sequence of rat Neurokinin-1 Receptor (NK1), Tacr1 (gene 24807) (P14600 whole entry, looked up): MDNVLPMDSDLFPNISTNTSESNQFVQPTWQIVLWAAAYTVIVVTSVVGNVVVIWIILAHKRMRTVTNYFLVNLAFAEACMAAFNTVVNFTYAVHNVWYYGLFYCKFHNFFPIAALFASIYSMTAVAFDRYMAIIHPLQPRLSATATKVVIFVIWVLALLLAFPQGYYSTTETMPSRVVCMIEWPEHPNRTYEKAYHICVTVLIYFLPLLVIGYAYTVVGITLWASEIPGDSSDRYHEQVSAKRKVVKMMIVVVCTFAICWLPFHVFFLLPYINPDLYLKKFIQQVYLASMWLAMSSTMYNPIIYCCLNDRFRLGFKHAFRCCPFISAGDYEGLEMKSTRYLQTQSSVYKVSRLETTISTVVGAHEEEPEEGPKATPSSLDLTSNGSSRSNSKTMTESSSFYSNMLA
# Sequence of rat Neurokinin-3 Receptor (NK3), Tacr3 (gene 24808) (P16177 whole entry, looked up): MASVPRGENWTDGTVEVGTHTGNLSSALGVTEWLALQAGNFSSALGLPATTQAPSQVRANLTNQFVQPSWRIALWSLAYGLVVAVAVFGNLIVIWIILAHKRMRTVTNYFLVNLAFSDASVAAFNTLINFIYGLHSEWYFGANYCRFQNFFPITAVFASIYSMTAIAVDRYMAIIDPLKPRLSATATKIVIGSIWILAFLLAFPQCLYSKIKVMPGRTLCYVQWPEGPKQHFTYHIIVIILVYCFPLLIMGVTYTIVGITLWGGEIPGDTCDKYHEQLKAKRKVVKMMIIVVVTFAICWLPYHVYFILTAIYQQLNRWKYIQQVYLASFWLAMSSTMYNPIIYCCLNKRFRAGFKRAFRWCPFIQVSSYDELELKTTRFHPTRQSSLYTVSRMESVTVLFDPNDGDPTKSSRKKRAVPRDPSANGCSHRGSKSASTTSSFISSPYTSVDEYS
# Sequence of rat Adrenergic Receptor, Alpha 2 (Adra2), Non-selective Binding, Adra2a (gene 25083) (P22909 whole entry, looked up): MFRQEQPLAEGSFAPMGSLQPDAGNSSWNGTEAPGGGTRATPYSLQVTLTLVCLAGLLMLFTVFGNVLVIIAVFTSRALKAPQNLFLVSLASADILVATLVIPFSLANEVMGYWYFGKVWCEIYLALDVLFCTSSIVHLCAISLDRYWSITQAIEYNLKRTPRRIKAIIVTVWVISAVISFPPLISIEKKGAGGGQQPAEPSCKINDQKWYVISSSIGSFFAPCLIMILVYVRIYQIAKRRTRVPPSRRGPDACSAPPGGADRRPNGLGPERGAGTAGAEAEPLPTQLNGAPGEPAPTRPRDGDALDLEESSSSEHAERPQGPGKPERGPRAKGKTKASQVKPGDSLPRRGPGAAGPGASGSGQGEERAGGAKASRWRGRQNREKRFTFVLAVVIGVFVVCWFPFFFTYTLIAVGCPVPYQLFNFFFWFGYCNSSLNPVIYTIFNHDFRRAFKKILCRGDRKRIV
# Sequence of rat Opioid Receptor, Non-selective Binding, Oprm1 (gene 25601) (P33535 whole entry, looked up): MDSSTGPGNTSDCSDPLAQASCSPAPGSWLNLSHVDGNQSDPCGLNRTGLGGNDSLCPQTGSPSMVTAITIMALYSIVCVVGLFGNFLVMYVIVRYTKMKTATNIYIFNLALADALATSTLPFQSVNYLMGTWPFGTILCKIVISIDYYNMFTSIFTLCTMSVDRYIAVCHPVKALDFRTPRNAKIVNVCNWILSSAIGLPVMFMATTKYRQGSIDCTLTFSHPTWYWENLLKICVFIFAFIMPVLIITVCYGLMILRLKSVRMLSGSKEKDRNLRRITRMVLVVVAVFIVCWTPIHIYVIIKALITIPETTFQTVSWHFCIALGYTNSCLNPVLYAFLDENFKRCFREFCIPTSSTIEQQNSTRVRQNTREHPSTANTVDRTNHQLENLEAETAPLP
# Sequence of rat Neonicotinoid receptor (NNR), Chrna7 (gene 25302) (Q05941 whole entry, looked up): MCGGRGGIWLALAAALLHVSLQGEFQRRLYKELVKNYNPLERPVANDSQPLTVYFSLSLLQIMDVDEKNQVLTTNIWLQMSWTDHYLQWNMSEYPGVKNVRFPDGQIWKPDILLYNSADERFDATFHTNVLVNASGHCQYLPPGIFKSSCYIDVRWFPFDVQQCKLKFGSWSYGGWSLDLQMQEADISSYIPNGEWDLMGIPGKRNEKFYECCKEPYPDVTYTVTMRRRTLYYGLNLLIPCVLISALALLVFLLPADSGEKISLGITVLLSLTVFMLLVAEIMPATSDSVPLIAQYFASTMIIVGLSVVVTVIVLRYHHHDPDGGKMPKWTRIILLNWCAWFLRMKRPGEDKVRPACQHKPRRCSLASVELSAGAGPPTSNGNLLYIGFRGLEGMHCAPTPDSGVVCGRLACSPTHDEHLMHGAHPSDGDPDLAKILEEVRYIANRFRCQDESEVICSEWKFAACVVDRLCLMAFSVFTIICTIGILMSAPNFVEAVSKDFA
# Sequence of rat Vasopressin 1 Receptor (V1), Avpr1a (gene 25107) (P30560 whole entry, looked up): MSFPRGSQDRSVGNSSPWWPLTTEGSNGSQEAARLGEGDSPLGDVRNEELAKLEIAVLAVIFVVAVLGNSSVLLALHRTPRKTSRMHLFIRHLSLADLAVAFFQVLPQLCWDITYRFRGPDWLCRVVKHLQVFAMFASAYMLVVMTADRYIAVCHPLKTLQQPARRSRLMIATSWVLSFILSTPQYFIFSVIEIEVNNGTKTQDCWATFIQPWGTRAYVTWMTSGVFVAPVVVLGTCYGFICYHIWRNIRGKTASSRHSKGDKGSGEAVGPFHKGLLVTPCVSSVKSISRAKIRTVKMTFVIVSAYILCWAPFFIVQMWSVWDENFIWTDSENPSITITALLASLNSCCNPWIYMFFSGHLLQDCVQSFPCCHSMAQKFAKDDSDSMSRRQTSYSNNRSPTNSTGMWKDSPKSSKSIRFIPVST
# Sequence of rat Histamine Receptor (H3), Hrh3 (gene 85268) (Q9QYN8 whole entry, looked up): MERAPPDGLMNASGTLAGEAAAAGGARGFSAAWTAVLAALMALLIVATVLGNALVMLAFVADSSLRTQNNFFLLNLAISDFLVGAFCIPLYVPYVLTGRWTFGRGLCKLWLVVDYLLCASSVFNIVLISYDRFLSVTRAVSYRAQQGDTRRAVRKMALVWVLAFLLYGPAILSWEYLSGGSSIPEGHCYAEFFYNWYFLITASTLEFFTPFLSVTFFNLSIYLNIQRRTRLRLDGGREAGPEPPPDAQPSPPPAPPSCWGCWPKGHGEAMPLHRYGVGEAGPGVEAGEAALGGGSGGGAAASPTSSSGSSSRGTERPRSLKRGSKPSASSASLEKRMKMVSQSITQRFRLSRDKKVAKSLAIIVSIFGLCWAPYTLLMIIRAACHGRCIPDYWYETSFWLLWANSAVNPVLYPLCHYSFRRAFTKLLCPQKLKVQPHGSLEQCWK
# Sequence of rat Somatostatin Receptor (SST), Sstr1 (gene 25033) (P28646 whole entry, looked up): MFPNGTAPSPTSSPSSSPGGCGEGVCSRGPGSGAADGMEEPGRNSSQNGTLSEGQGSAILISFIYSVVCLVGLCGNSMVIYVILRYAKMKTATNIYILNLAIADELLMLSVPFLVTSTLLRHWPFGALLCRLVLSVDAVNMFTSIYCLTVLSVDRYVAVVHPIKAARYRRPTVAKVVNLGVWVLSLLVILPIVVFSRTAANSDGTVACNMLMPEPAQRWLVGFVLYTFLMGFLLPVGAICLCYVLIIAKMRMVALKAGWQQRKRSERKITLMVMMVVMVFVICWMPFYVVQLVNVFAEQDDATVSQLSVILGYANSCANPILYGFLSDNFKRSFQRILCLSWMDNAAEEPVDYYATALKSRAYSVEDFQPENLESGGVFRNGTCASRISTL
# Sequence of rat Gamma-Aminobutyric Acid Type B Receptor (GABBR), Gabbr1 (gene 81657) (Q9Z0U4 whole entry, looked up): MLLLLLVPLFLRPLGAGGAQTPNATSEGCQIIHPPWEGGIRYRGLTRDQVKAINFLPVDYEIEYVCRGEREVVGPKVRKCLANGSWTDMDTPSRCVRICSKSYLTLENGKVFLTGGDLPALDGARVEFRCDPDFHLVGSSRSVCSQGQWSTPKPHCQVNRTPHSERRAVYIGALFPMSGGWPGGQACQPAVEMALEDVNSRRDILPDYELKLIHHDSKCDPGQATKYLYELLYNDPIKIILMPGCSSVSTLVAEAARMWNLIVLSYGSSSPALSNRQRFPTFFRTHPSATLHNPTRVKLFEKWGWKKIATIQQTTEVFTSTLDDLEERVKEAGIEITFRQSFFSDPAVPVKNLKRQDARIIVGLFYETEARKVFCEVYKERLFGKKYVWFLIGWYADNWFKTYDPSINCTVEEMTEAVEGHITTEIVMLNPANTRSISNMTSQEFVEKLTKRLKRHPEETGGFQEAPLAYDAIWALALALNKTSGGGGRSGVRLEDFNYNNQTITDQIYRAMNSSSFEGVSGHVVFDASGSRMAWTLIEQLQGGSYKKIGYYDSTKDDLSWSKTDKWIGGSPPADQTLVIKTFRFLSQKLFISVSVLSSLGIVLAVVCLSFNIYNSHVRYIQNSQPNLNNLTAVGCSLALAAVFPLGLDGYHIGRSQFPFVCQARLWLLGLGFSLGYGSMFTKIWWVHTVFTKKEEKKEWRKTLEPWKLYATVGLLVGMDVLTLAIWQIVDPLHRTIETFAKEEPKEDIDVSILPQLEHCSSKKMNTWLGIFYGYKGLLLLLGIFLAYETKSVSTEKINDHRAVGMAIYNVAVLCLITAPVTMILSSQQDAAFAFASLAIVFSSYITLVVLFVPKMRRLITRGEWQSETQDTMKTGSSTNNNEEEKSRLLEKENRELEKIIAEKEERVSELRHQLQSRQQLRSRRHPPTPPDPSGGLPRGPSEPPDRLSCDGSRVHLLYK
compound,measurement,setting,value
NC(=Nc1ccccc1)Nc1ccccc1,outcome,[1],inactive
same,AC50,Adra2b (gene 24174),11.7 µM (active)
same,outcome,[2],inactive
CC(=O)O,outcome,[3],inactive
CN(C)CCCN(C)CCCN(C)C,AC50,[4],25 µM (active)
CCCCc1nc2cccnc2n1Cc1ccc(-c2ccccc2-c2nnn[nH]2)cc1,outcome,[5],inactive
same,AC50,[6],5.16 µM (active)
same,outcome,[7],inactive
Cc1cc(SC2=C(O)C[C@@](CCc3ccc(N)cc3)(C(C)C)OC2=O)c(C(C)(C)C)cc1CO,outcome,[8],inactive
same,outcome,Adra2b (gene 24174),inactive
same,AC50,[9],17.2 µM (active)
same,outcome,[7],inactive
same,outcome,[2],inactive
O=C(N[C@@H](c1ccccc1)[C@@H]1CCCCN1)c1cccc(C(F)(F)F)c1Cl,AC50,[1],39.2 µM (active)
same,outcome,[4],inactive
same,AC50,[9],6.67 µM (active)
same,AC50,[2],12.8 µM (active)
O=C(O)c1cccnc1,outcome,[7],inactive
CCCC[C@H]1CN(CC2CCOCC2)C(=O)OC12CCN(C1(C)CCN(C(=O)c3c(C)ncnc3C)CC1)CC2,AC50,[7],4.46 µM (active)
CN(C)C(=O)NC1(c2ccccc2)CCN(CC[C@@]2(c3ccc(F)c(F)c3)CN(C(=O)c3ccccc3)CCO2)CC1,outcome,[5],inactive
same,outcome,[6],inactive
same,AC50,[2],2.1 µM (active)
CSc1ccc(Oc2ccc(S(N)(=O)=O)cc2CN(C)C)cc1C,AC50,[1],10.6 µM (active)
same,AC50,Adra2b (gene 24174),1.74 µM (active)
same,AC50,[5],25 µM (active)
same,AC50,[2],1.36 µM (active)
CCC(C)N(C)C(=O)c1cc2ccccc2c(-c2ccccc2Cl)n1 (stereo unspecified),AC50,[6],6.96 µM (active)
same,AC50,[3],7.4 µM (active)
CN(C)C(=O)NC1(c2ccccc2)CCN(CCC[C@]2(c3ccc(Cl)c(Cl)c3)CCCN(C(=O)c3ccccc3)C2)CC1,AC50,[5],10.5 µM (active)
same,AC50,[6],0.0731 µM (active)
same,AC50,[2],2.23 µM (active)
